We go through 14 compounds from PubChem BioAssay (EPA / NIEHS).

Several values for one entry are separate records, joined by “and”; a condition that tells them apart may be missing. Equal values may be shown once. The source holds several records for some structures; these can differ, active in one and inactive in another. Activity calls are given as the source filed them. Rule for the calls: active = hit-call score of the fitted dose curve at least 0.9, where 1 is the maximum; inactive = score below 0.9.

A short description of assay [1]: ATG_CRE_CIS: Attagene CIS-FACTORIAL HepG2 Assay for human cAMP Responsive Element (CRE) binding protein 3 (AID 2282926). Conditions: HepG2 CRE cis-reporter, Attagene multiplexed mRNA; actives raise or lower the signal. A digest of the protocol:
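Endogenous transcription factor activity read via CRE-regulated reporter transcripts in transfected HepG2 cells. After 24 h exposure, RNA was reverse-transcribed, amplified, fluorescently labelled and sized by capillary electrophoresis; gain or loss fitted against DMSO.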

For assay [2], the target named is CCAAT/enhancer-binding protein beta (Homo sapiens) (UniProt P17676). Description: ATG_C_EBP_CIS: Attagene CIS-FACTORIAL HepG2 Assay for human CCAAT/Enhancer Binding Protein (C/EBP) beta (AID 2282927). Conditions: HepG2 Attagene cis-factorial transcription factor reporter; actives raise or lower the signal. A digest of the protocol: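 Endogenous C/EBPb-driven reporter transcripts measured in transfected human HepG2 cells at 24 h via RT-PCR and capillary electrophoresis of labelled fragments. Activity fitted in both directions relative to DMSO baseline.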

Assay [3] is described as follows: ATG_CMV_CIS: Attagene CIS-FACTORIAL HepG2 Assay for human CMV (Internal Marker) (AID 2282928).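 Note: endpoint acts as a background internal control marker rather than a target.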 Particulars: HepG2 CMV promoter reporter, transcription factor profiling; actives raise or lower the signal. Summed up: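 Readout: fluorescent reporter cDNA fragments separated by capillary electrophoresis after RT-PCR and HpaI cut. Cells: HepG2 carrying transfected cis-promoter reporter constructs, dosed 24 h. Endpoint serves as background internal-marker control, fit bidirectionally versus DMSO.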

Assay [4] can be described thus: ATG_DR4_LXR_CIS: Attagene CIS-FACTORIAL HepG2 Assay for human Liver X Receptor (LXR), DR4 submotif (AID 2282929). Conditions: HepG2 Attagene DR4 cis-reporter, mRNA transcription; actives raise or lower the signal. Summed up: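 Fluorescence intensity of labelled reporter cDNA fragments, separated by capillary electrophoresis, gives the signal. HepG2 cells bearing cis-regulated reporter constructs were treated 24 h; activity fitted bidirectionally relative to DMSO negative control.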

In assay [5] the target is Aryl hydrocarbon receptor (Homo sapiens) (UniProt P35869). Briefly: ATG_Ahr_CIS: Attagene CIS-FACTORIAL HepG2 Assay for human Aryl Hydrocarbon Receptor (Ahr) (AID 2282930). Particulars: HepG2 AhR cis-factorial reporter transcription; actives raise or lower the signal. Summed up:
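Reporter mRNA levels, quantified by RT-PCR and fluorescent capillary electrophoresis, reflect endogenous AhR transcriptional activity in HepG2 cells carrying transfected cis-promoter reporter constructs. Readout at 24 h post-dose; gain or loss fitted against DMSO baseline.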

A short description of assay [6]: ATG_AP_1_CIS: Attagene CIS-FACTORIAL HepG2 Assay for human Activator Protein 1 (AP-1) (AID 2282931). Particulars: HepG2 Attagene cis-factorial AP-1 reporter mRNA; actives raise or lower the signal. Summed up: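 Multiplexed HepG2 reporter assay, 24 h dosing. mRNA induction detected by RT-PCR plus capillary electrophoresis. Activity fitted in both directions against DMSO.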

Assay [7] is described as follows: ATG_AP_2_CIS: Attagene CIS-FACTORIAL HepG2 Assay for human Activator Protein 2 (AP-2) (AID 2282932). Particulars: HepG2 AP-2 cis-reporter, Attagene transcription factor profiling; actives raise or lower the signal. Summed up: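 Endogenous transcription factor activity is reported through transfected multiplex reporter constructs in HepG2, after 24 h of compound exposure. Transcripts were quantified by RT-PCR and capillary electrophoresis of fluorescent fragments. Bidirectional fit against DMSO.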

Assay [8] in a line: ATG_BRE_CIS: Attagene CIS-FACTORIAL HepG2 Assay for human Bone Morphogenetic Protein (BMP) Response Element (BRE) (AID 2282933). Particulars: HepG2 BMP response element reporter, Attagene transcription factor profiling; actives raise or lower the signal. Summed up:
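Transient MRTU transfection of human HepG2 liver cells; 24 h compound treatment; total RNA isolated, reverse-transcribed, PCR-amplified, 6-FAM labelled, HpaI-cut, capillary electrophoresis. DMSO = negative control/baseline, bidirectional fit.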

A short description of assay [9]: APR_HepG2_NuclearSize_72hr: Apredica 72-hour HepG2 Assay for Nuclear Size (AID 2282925). Particulars: high-content imaging, actives raise or lower the signal. Summed up: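 Nuclear size was read by high-content imaging of Hoechst 33342 stain after formaldehyde fixation. Compounds ran 72 h on HepG2 at 0.39 to 200 uM, with final DMSO 0.5% v/v. Curves fitted both directions relative to DMSO control.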

Assay [10] deals with Retinoic acid receptor alpha (Homo sapiens) (UniProt P10276). Briefly: ATG_DR5_RAR_CIS: Attagene CIS-FACTORIAL HepG2 Assay for human Retinoic Acid Receptor Alpha (RARE), DR5 submotif (AID 2282934).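 For AC50: reporter responds to endogenous RAR alpha beta and gamma in HepG2 not RARA alone.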 Conditions: HepG2 Attagene cis-factorial RARE DR5 reporter, mRNA; actives raise or lower the signal. A digest of the protocol:
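Reporter transcripts from a DR5-regulated unit, measured via RT-PCR plus capillary electrophoresis, reflect endogenous RAR activity in transiently transfected human HepG2 liver cells. Exposure lasted 24 h; gain or loss of signal scored against DMSO.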

Sequence of Retinoic acid receptor alpha (Homo sapiens) (P10276 whole entry, looked up): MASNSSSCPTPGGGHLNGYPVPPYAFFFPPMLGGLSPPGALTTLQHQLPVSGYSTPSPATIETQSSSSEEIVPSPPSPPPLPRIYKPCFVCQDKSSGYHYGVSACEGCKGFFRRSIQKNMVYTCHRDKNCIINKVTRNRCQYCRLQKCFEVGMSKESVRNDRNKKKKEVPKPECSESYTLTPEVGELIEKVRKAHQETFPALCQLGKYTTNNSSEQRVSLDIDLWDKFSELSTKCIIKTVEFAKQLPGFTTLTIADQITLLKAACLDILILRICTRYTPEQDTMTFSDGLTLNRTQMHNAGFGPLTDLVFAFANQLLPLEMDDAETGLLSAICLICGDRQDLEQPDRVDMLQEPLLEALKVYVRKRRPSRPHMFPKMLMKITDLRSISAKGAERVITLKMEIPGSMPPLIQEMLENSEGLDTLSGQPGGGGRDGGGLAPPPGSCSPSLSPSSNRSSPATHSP
Sequence of Aryl hydrocarbon receptor (Homo sapiens) (P35869 whole entry, looked up): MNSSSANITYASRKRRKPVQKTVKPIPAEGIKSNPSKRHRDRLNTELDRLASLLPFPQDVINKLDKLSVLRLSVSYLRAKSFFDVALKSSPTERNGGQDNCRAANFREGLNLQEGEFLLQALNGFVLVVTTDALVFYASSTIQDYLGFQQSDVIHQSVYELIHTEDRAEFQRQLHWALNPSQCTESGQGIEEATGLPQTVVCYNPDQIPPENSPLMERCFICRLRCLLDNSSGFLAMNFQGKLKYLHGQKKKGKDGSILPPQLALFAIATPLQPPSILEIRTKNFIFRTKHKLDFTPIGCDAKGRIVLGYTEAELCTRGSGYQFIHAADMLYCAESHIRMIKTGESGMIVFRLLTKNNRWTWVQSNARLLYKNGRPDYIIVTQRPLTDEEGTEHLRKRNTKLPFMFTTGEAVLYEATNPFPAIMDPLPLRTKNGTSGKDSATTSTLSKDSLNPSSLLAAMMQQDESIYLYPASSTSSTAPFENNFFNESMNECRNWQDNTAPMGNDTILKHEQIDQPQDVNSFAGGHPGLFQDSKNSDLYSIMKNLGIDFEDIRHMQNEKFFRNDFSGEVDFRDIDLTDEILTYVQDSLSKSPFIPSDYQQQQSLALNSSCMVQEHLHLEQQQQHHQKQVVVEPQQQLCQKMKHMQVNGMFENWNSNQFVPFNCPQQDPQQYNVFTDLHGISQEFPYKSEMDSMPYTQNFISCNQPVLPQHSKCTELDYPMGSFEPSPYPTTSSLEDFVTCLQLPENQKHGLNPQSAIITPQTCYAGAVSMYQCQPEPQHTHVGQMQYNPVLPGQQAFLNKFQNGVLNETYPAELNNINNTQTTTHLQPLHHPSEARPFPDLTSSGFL
Sequence of CCAAT/enhancer-binding protein beta (Homo sapiens) (P17676 whole entry, looked up, the tested form may be a part): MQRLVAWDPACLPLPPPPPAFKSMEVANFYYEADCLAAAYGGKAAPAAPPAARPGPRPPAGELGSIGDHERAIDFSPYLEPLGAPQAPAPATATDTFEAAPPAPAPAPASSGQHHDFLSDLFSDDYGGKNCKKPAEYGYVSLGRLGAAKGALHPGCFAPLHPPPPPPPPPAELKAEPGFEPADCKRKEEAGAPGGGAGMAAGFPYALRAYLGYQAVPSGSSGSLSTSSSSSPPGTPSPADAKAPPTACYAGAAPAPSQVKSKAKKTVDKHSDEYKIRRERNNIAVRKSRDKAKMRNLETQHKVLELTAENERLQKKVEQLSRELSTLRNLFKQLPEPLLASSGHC

`COc1cnc(OC)n2nc(NS(=O)(=O)c3c(OCC(F)F)cccc3C(F)(F)F)nc12`: the call in [1], in assay [2], in assay [3], in assay [4], in assay [5] and in [6] was inactive. For the same compound, the call in assay [7] and in assay [8] was inactive.

`COc1ccc(C(c2ccc(OC)cc2)C(Cl)(Cl)Cl)cc1`: the compound was called inactive in assay [9], in assay [1], in assay [2], in assay [3], in [4] and in assay [5]. Besides, the compound was called inactive in assay [6], in assay [7], in assay [8] and in assay [10]. In addition, the concentration at half-maximal activity (AC50) (usually the concentration giving half of the maximal activity seen) in assay [5] is 15200 nM (active); in [6], 39.8 µM (active) and 59.5 µM (active) and 34.4 µM (active); in assay [8], 29.7 µM (active) and 15.5 µM (active); in [10], 19700 nM (active).

Turning to `CNC(=O)ON=CC(C)(C)SC`, the call in assay [1], in assay [2], in [3], in [4], in assay [5] and in assay [6] was inactive. The result in assay [7], in assay [8] and in assay [10] was inactive.

As for `COc1nc(C)nc(NC(=O)NS(=O)(=O)c2ccccc2CCC(F)(F)F)n1`, the compound was classed as inactive in assay [1], in [2], in assay [3], in [4], in assay [5] and in assay [6]. Besides, the compound was classed as inactive in assay [7], in assay [8] and in assay [10].

Turning to `CC(Oc1ccc(Cl)cc1Cl)C(=O)O` (stereo not given), the call in assay [1], in [2], in assay [3], in [4], in assay [5] and in assay [6] was inactive. In addition, the call in [7], in assay [8] and in [10] was inactive.

Regarding `C#CCOS(=O)OC1CCCCC1Oc1ccc(C(C)(C)C)cc1` (stereo not given), the concentration at half-maximal activity (AC50) is 994 nM (active) in [1], 658 nM (active) in assay [2], 1.55 µM (active) in assay [6] and 1.16 µM (active) in assay [8]. In addition, the call in assay [3], in assay [4], in assay [5], in assay [7] and in assay [10] was inactive.

Turning to `CN(C)C(=S)SSC(=S)N(C)C`, the result in [1], in assay [2], in [3], in assay [4], in [5] and in [6] was inactive. The outcome in [7], in assay [8] and in [10] was inactive.

Regarding `COc1nc(C)nc(NC(=O)NS(=O)(=O)c2ccccc2Cl)n1`, the compound was called inactive in assay [1], in [2], in [3], in assay [4], in [5] and in [6]. Further, the call in [7], in [8] and in assay [10] was inactive.

As to `CCOC(=O)C(Cl)Cc1cc(-n2nc(C)n(C(F)F)c2=O)c(F)cc1Cl` (stereo not given), the result in [1], in [2], in assay [3], in assay [4], in [5] and in assay [6] was inactive. Besides, the call in [7], in assay [8] and in [10] was inactive.

Consider `O=C(O)COc1nc(Cl)c(Cl)cc1Cl`, for which the call in assay [1], in assay [2], in assay [3], in [4], in assay [5] and in assay [6] was inactive. Further, the compound was called inactive in assay [7], in assay [8] and in assay [10].

On to `COP(=S)(OC)Oc1nc(Cl)c(Cl)cc1Cl`, for which the outcome in [1], in assay [2], in assay [3], in [5], in assay [6] and in assay [7] was inactive. Besides, the call in assay [8] and in assay [10] was inactive. The AC50 in [4] is 85100 nM (active).

As for `CC1=C(C(=O)Nc2ccccc2)SCCO1`, the outcome in assay [1], in [2], in assay [3], in assay [4], in [5] and in assay [6] was inactive. For the same compound, the call in [7], in assay [8] and in assay [10] was inactive.

As for `Cc1c(F)c(F)c(COC(=O)C2C(/C=C(\Cl)C(F)(F)F)C2(C)C)c(F)c1F` (stereo not given), the result in assay [1], in assay [2], in [3], in [4], in [5] and in [6] was inactive. The outcome in assay [7], in assay [8] and in assay [10] was inactive.

`COP(N)(=O)SC` (stereo not given): the compound was called inactive in assay [1], in [2], in assay [3], in assay [4], in [5] and in assay [6]. Further, the compound was classed as inactive in assay [7], in [8] and in [10].
